Sampled rows, rich in hits. Any-hit rate of the full collection: about 4%.
TWEAK Fn14 block: blocks TWEAK-Fn14 interaction in a reporter cell assay; TWEAK-stimulated Fn14 reporter cells, luciferase luminescence, 8 h; inhibition, % at 10 µM; AID 1159606; 360,000 compounds, 2% hits; in the data active = inhibition above about 50%
Peg3 promoter: reduces Peg3 promoter-driven luciferase expression in HeLa; AID 588405; 360,000 compounds, 1.7% hits; inhibition, % at 20 µM; HeLa PEG-Prom luciferase reporter, luminescence, overnight;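 active = inhibition of at least 50% at 20 µM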
TROY signal inh: blocks TROY-dependent signaling in reporter cells | Q293 LMP1-TROYcd NF-kB luciferase reporter, 4 h | inhibition, % at 10 µM | 360,000 compounds, 0.98% hits | AID 1347056;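 active = compounds whose plate-normalised and pattern-corrected inhibition of the luciferase reporter signal at the single screening dose is 50% or more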
CF NFkB block: cystic fibrosis NF-kB activation inhibition; inhibition, % at 5 µM; 360,000 compounds, 0.86% hits; KKLEB NF-kB-GFP reporter, PAF-induced, GFP fluorescence overnight;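 active = at least 50% inhibition at 5 µM, scaled per plate between neutral and stimulator controls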;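 note: PAF is a Pseudomonas aeruginosa culture filtrate used as stimulus; plate controls were PAF-stimulated DMSO wells for no effect and unstimulated DMSO wells for full effect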
HIF-2a inh: HIF-2a inhibition. 786-0 RCC cells HIF-2a reporter, luciferase luminescence, overnight. inhibition, % at 18.8 µM. 360,000 compounds, 0.72% hits. AID 624352;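 active = inhibition of the luminescence signal of 40% or more relative to plate controls, in a single-dose primary screen at 18.75 µM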
KKLEB cytotox: reduces viability of KKLEB cystic fibrosis airway cells; AID 602141; 360,000 compounds, 0.36% hits; activity change (cytotoxicity), % at 5 µM; KKLEB CF airway cells viability, ATPlite luminescence, overnight; stronger effect = lower value; cells stimulated with P. aeruginosa culture filtrate;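 active = corrected activity change at or below -50% at 5 µM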
Mdm2-MdmX confirm: Mdm2/MdmX (human) interaction inhibition, confirmed; shares compounds with HIF-2a inh; SaOS-2 split-luciferase Mdm2/MdmX complementation, luminescence; inhibition, % at 8 µM; 740 compounds, 99% hits; AID 504601;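 active = mean inhibition of the luminescence signal across two replicates at or above 26 percent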
Target sequence (O15151 whole entry, looked up): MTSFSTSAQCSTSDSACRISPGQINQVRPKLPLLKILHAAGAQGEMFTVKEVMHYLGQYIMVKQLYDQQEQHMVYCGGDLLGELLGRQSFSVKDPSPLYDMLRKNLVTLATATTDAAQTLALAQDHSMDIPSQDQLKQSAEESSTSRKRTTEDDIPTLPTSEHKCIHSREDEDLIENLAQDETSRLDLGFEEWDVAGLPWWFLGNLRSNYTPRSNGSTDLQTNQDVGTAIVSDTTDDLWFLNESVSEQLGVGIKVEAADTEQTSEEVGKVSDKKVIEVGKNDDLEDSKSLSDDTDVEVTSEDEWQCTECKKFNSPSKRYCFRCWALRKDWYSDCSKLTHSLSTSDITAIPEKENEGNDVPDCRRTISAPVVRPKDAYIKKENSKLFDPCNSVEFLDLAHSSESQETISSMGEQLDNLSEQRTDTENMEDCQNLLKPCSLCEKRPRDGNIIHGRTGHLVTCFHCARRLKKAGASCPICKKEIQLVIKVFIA
Target sequence (Q00987 whole entry, looked up): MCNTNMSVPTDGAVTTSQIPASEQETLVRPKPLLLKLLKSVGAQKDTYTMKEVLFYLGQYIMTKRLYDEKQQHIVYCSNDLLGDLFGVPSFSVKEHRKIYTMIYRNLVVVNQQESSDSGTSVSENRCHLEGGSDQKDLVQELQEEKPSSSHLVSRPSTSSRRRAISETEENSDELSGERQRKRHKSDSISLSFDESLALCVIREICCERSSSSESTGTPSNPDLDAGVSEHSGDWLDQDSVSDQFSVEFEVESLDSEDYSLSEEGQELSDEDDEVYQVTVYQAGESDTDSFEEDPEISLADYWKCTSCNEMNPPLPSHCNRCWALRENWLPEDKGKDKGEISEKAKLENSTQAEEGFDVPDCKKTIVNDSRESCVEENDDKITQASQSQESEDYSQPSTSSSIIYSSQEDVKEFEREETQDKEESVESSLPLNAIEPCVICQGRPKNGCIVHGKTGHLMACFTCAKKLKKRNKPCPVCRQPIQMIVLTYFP
HIF-2a conf: confirmation of HIF-2a inhibitors; shares compounds with HIF-2a inh; 786-0 RCC cells, HIF-2a luciferase reporter luminescence, overnight; inhibition, % at 18.8 µM; 1,800 compounds, 56% hits; AID 651580;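 active = mean inhibition across four replicates of at least 40 percent at the single tested concentration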
HIF-1a cs: counter-screen for HIF-2a inhibitors: HIF-1a inhibition in MiaPaCa-2 cells; MiaPaCa-2 HIF-1a luciferase reporter, desferoxamine, overnight; 1,800 compounds, 72% hits; inhibition, % at 18.8 µM; shares compounds with HIF-2a inh;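 active = mean inhibition of the reporter signal across four replicates at the single tested dose of 50% or more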
* marks the source's active call; other numbers are inactive results.

Results for CC(C)C1C(c2ccccc2)N(C)C(c2ccccc2)CC1(O)c1ccccc1 (stereo not given) ?
TWEAK Fn14 block: 19; Peg3 promoter: 34; TROY signal inh: 29; CF NFkB block: 17; HIF-2a inh: 53*; KKLEB cytotox: -3; HIF-2a conf: 2; HIF-1a cs: 29

How did O=C(O)c1ccc(-c2sc(Nc3ccccc3)n[n+]2-c2ccc(F)cc2)cc1 do in these assays?
TWEAK Fn14 block: 18; Peg3 promoter: 7; TROY signal inh: -9; CF NFkB block: 12; HIF-2a inh: 8; KKLEB cytotox: -21

How did O=C(O)c1cccc(C(=O)Nc2cccc(NC(=O)C3CCCO3)c2)c1 (stereo not given) do in these assays?
TWEAK Fn14 block: 9; Peg3 promoter: 38; TROY signal inh: 0; CF NFkB block: -5; HIF-2a inh: 49*; KKLEB cytotox: 1; HIF-2a conf: 48*; HIF-1a cs: -32

How did COCCNC(=O)C(c1cccs1)N(C(=O)Cn1nnc2ccccc21)c1ccccc1 (stereo not given) do in these assays?
TWEAK Fn14 block: -1; Peg3 promoter: 2; TROY signal inh: 0; CF NFkB block: 8; HIF-2a inh: 15; KKLEB cytotox: 5

What do the screens show for `NC1=NC[C@@H](CC2CCCCC2)N1CCc1cc(C(F)(F)F)cc(C(F)(F)F)c1`?
TWEAK Fn14 block: 3; Peg3 promoter: 94*; TROY signal inh: 7; CF NFkB block: 15; HIF-2a inh: -27; KKLEB cytotox: 4; Mdm2-MdmX confirm: 103*

Results for Cc1ccc2[nH]cc(C(=O)CN3CCN(C)CC3)c2c1 ?
TWEAK Fn14 block: -21; Peg3 promoter: 5; TROY signal inh: -9; CF NFkB block: -1; HIF-2a inh: 2; KKLEB cytotox: 3

How did CC(=O)O[C@@H]1C[C@H]2C(C)(C)C(=O)C=C[C@]2(C)[C@H]2CC[C@@]3(C)[C@H](c4ccoc4)OC(=O)[C@H]4O[C@]43[C@@]21C do in these assays?
TWEAK Fn14 block: 33; Peg3 promoter: 31; TROY signal inh: 44; CF NFkB block: 28; HIF-2a inh: 58*; KKLEB cytotox: 19; HIF-2a conf: 49*; HIF-1a cs: 77*

Results for CCCCNC(=O)C[C@@H]1C[C@@]2(C(=O)OCC)CCC=C2N(CCC2=CCCCC2)C1=O ?
TWEAK Fn14 block: 0; TROY signal inh: -18; HIF-2a inh: 10

What do the screens show for `C[C@@H]1CN([C@H](C)CO)C(=O)CCCn2cc(nn2)CO[C@H]1CN(C)S(=O)(=O)c1cccc(C#N)c1`?
TWEAK Fn14 block: 2; Peg3 promoter: 2; TROY signal inh: 4; CF NFkB block: -1; HIF-2a inh: -1; KKLEB cytotox: 3

Results for COc1ccc(OC)c(C(=O)/C=C/c2ccccc2C(F)(F)F)c1 ?
TWEAK Fn14 block: 59*; Peg3 promoter: 102*; TROY signal inh: 7; CF NFkB block: -4; HIF-2a inh: 74*; KKLEB cytotox: -14; HIF-2a conf: 26; HIF-1a cs: 105*

Results for CC[C@@H](C)[C@H](CN[C@H](CNC)C(C)C)NC[C@@H](C)c1ccc(CC(C)C)cc1 ?
TWEAK Fn14 block: -43; Peg3 promoter: 99*; TROY signal inh: -6; CF NFkB block: 3; HIF-2a inh: -1; KKLEB cytotox: -10; Mdm2-MdmX confirm: 103*

How did O=c1cc(C(Cl)(Cl)Cl)oc2c1ccc1ccccc12 do in these assays?
TWEAK Fn14 block: 56*; Peg3 promoter: 106*; TROY signal inh: 49; CF NFkB block: 6; HIF-2a inh: 35; KKLEB cytotox: 8; Mdm2-MdmX confirm: 103*

Results for Cc1ccccc1C(=O)Nc1ccc(S(=O)(=O)N2CCOCC2)cc1 ?
TWEAK Fn14 block: -1; Peg3 promoter: -2; TROY signal inh: 2; CF NFkB block: 5; HIF-2a inh: 11; KKLEB cytotox: 4

Assay outcomes as filed in PubChem BioAssay.
